Measured values as given in PubChem BioAssay (NCATS).
Values joined by “and” are separate entries in the source; they are usually repeats but may differ in a detail not shown here. Equal values may be shown once. Inconclusive results are not listed. Active and inactive are the calls of the source. Unless noted, the call rests on the fitted dose curve; in most records, active means well fitted curve in the direction sought with a large enough effect; inconclusive means small, poorly fitted or top-dose-only effect, or another doubt; inactive means no such curve, though single readings can be large; an effect the other way counts as inactive or inconclusive.

Columns and labels:
[1] = qHTS drug screen for cell cycle checkpoint inhibitors in PARPi-resistant BRCA-mutant ovarian cancer cell lines. (AID 1963452; calls by dose curve); conditions: PEO1/OlaR viability, CellTiter-Glo luminescence, 96 h, stronger effect = lower value
In short: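 PEO1, PEO4 and PEO1/OlaR ovarian cancer cells, 600 per well, exposed 96 h at 37C to a dilution series. Viability read by CellTiter-Glo luminescence, normalized to DMSO and empty wells; activity summarized as Z-AUC.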

[2] = biological target: Cytochrome P450 2C19 (Homo sapiens) (UniProt P33261); assay: qHTS for inhibitors of CYP2C19 against the NCATS DSHEA and TCM libraries (AID 1919974); conditions: CYP2C19 enzyme inhibition, luminescence qHTS; series mostly up to 18.8 µM;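 further: luminescence from luciferin released by CYP2C19 oxidation of a pro-luciferin substrate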; further: potency means the concentration at half of the fitted maximal effect
Cytochrome P450 2C19 (Homo sapiens), sequence (P33261 whole entry, looked up, canonical isoform): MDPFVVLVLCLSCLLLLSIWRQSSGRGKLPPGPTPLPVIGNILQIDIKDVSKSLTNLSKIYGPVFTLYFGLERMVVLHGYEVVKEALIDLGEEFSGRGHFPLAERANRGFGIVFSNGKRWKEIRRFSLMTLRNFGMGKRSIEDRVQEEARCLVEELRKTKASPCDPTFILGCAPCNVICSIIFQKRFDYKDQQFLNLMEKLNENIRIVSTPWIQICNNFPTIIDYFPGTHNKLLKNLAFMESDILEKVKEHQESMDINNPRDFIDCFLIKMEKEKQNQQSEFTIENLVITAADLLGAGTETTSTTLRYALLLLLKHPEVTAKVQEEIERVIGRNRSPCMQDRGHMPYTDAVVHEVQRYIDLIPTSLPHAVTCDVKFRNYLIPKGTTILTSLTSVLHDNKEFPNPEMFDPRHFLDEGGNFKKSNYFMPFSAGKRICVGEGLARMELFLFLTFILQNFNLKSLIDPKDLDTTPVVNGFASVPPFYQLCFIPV
In short: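 Isoform-specific enzyme and substrate levels; enzyme-free wells as background. Reaction: 1x NADPH regenerating system, 30-45 min, room temperature, shielded from light; luminescent detection reagent added, 30 min.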

[3] = KB-3-1 P-gp reporter qHTS against the NCATS DSHEA and TCM libraries (AID 1919975); conditions: KB-3-1 parental cells, CellTiter-Glo luminescence viability, 72 h; series mostly up to 14.4 µM; further: 0% is about no effect
In short: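 CellTiter-Glo luminescence viability readout; KB-3-1 parental cells, 500/well, attached ~4 h, then compound for ~72 h, 37C, 5% CO2. Bortezomib intraplate control.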

[4] = qHTS Counterscreen for compound interference against the NCATS DSHEA and TCM libraries (AID 1919978); conditions: firefly luciferase detection reagent interference, luminescence;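 further: compounds preincubated with 1 µM D-luciferin or buffer before detection reagent; % of control where 0% means no effect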
In short: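 Luminescence counterscreen for detection-kit interference: compounds at 19.5 nM–39.8 uM final, 15 min RT with 1 uM D-luciferin or buffer only; detection reagent added, 30 min RT, then read.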

[5] = Dual reporter qHTS for agonist of Pregnane X Receptor (hPXR) against the NCATS DSHEA and TCM libraries: Fluorescence readout (AID 1920058); conditions: PXR dual reporter cells; series mostly up to 22 µM; further: 0% is about no effect
In short: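 In this qHTS counter-read, reporter-bearing HepG2 cells in charcoal-stripped serum received substances for approximately 24 h before viability was assessed fluorometrically with CellTiter-Fluor.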

[6] = biological target: Nuclear receptor subfamily 1 group I member 2 (Homo sapiens) (UniProt O75469); assay: Dual reporter qHTS for agonist of Pregnane X Receptor (hPXR) against the NCATS DSHEA and TCM libraries: Luminescence readout (AID 1920059); conditions: hPXR dual reporter cells, luciferase luminescence agonist; series mostly up to 22 µM; further: 0% is about no effect
Nuclear receptor subfamily 1 group I member 2 (Homo sapiens), sequence (O75469 whole entry, looked up): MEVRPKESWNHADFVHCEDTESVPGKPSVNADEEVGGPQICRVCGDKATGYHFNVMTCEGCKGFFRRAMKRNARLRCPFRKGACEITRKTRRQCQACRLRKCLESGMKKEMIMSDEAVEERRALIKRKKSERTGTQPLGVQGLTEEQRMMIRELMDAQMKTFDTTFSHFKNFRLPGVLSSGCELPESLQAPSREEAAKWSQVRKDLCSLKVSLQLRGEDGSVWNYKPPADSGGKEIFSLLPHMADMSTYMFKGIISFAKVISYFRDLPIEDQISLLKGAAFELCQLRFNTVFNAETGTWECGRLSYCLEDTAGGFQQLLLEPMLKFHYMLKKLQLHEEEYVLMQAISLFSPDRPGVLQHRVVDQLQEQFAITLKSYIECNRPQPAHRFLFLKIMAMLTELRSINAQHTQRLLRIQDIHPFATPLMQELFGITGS
In short: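 Luminescent PXR reporter read (ONE-Glo) after a CellTiter-Fluor viability read, following 24 h, 37C treatment of HepG2 cells stably carrying hPXR-Luc.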

[7] = biological target: Nuclear receptor subfamily 1 group I member 2 (Homo sapiens) (UniProt O75469); assay: Dual reporter qHTS for antagonist of Pregnane X Receptor (hPXR) against the NCATS DSHEA and TCM libraries: Luminescence Readout (AID 1920060); conditions: hPXR dual reporter cells, luciferase luminescence, antagonist mode; series mostly up to 22 µM;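 further: HepG2 cells carrying hPXR luciferase reporter stimulated with rifampicin at 2 µM; 0% is about no effect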
Text: Assay Development and Screening Technology Laboratory (ADST)
National Center for Advancing Translational Sciences (NCATS), Rockville, MD
National Institute of Health (NIH), Bethesda, Maryland
Dietary Supplements and Natural Products have minor oversight of their safety and efficacy. We assembled a collection of Dietary Supplements and Natural Products (DSNP) as well as Traditional Chinese Medicinal (TCM) Plant extracts, which were screened against an in vitro panel of assays, including a liver cytochrome p450 enzyme panel, CAR/PXR signaling pathways, and P-gp transporter assays, to assess their activity. This pipeline facilitated the interrogation of Natural Product-Drug Interaction (NaPDI) through prominent metabolizing pathways. In addition, we compared the activity profiles of the DSNP/TCM substances with those of an approved drug collection. Many of the approved drugs have well-annotated mechanisms of action (MOA) while the MOAs for most of the DSNP and TCM samples remain unknown. Based on the premise that compounds with similar activity profiles tend to share similar targets or MOA, we clustered the library activity profiles to identify overlap with the NCATS Pharmaceutical Collection to predict the MOAs of the DSNP/TCM substances. Overall, we highlight four significant bioactivity profiles (measured by p-values) as examples of this prediction. To assess broad cytotoxicity, we employed screening against a HepG2 cell line. In addition, transporter-mediated drug interactions are utilized in the characterization of DDIs using a P-glycoprotein (P-gp) assays. To profile potential P-gp activity, a differential cell viability was measured against two cell lines: a parental KB-3-1 human cervical adenocarcinoma cell line and the drug-resistant subline KB-8-5-11 that overexpresses P-gp.
To this end, we profiled both collections for potential CAR and/or PXR activity, employing a previously published 1536-well qHTS assay.
[1] Lee TD, et al. A High-Throughput Screen of a Library of Therapeutics Identifies Cytotoxic Substrates of P-glycoprotein. Mol Pharmacol. Nov 2019;96(5):629-640. doi:10.1124/mol.119.115964
For PXR luciferase reporter gene assays, we used hPXR-LucHepG2cells provided by Dr. Taosheng Chen (Department of Chemical Biology and Therapeutics, St. Jude Children's Research Hospital). Cells were cultured in EMEM supplemented with 10% fetal bovine serum, 100U/mL penicillin and 100ug/mL streptomycin, and 500ug/mL of geneticin.
PROTOCOL TABLE (as described by Inglese J, Shamu CE and Guy RK. 2007)
SEQUENCE No. (e.g., 1, 2, 3, etc.); PARAMETER (e.g., Cells, Incubation, Reagent, etc.); VALUE; DESCRIPTION.
1; Cells; 5 uL; hPXR-LucHepG2; white solid-bottom Greiner plate.
2; Incubation; 5h; 37C, 95% humidity, 5% CO2
3; Compounds and control; 23 nL; Kalypsis pintool (Wako USA).
4; Reagent; 1uL; rifampicin (RIF) in the antagonist mode.
6; Reagent; 1 uL; CellTiter-Fluor detection reagent.
7; Incubation; 1 hr; 37C, 5% CO2.
8; Read; Fluorescence; ViewLux plate reader.
9; Reagent; 4 uL; ONE-Glo Luciferase detection reagent.
10; Incubation; 30 min; room temperature.
11; Read; Luminescence; ViewLux plate reader.
NOTES (numbers refer to Sequence numbers above)
1. Briefly, 5uL of hPXR-LucHepG2 cells in phenol red-free DMEM containing 5% charcoal-stripped FBS, 1 mM sodium pyruvate (Invitrogen), 2 mM L-glutamine (Invitrogen), and 100 U/mL penicillin and 100ug/mL streptomycin were dispensed using a BioRAPTR FRD at 4 x 10^5cells/mL (2000cells/well) in tissue culture-treated 1536-well white assay plates (GreinerBio-One).
2. Plates were incubated for 5h at 37C, 95% humidity, and 5% CO2 to allow for cell attachment.
3. Compounds (final concentration for most substances ranged from 15.6 nM to 45.9uM), positive SPA70 (final concentration range of 2.8 nM to 92uM for the antagonist mode), and cytotoxicity control tetraoctyl ammonium bromide (final concentration of 92uM) were transferred (23 nL) via pintool (Wako Automation).
4-5. […]

[8] = Dual reporter qHTS for antagonist of Pregnane X Receptor (hPXR) against the NCATS DSHEA and TCM libraries: Fluorescence Readout (AID 1920061); conditions: PXR dual reporter cells, antagonist mode; series mostly up to 22 µM; further: 0% is about no effect
In short: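 In antagonist mode, 2 uM rifampicin was added to hPXR-Luc HepG2 cells alongside test substances, incubated 24 h at 37 C; luminescence gave reporter activity, and CellTiter-Fluor fluorescence (405/540 nm) gave viability.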

[9] = biological target: Cytochrome P450 1A2 (Homo sapiens) (UniProt P05177); assay: qHTS for inhibitors of CYPIA2 against the NCATS DSHEA and TCM libraries (AID 1919976); conditions: recombinant CYP1A2 enzyme activity, luminescence; series mostly up to 20.3 µM;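 further: light from luciferin formed by CYP1A2 from a pro-luciferin substrate; on the % scale 0 is the no-effect control and ±100 the full control effect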
Cytochrome P450 1A2 (Homo sapiens), sequence (P05177 whole entry, looked up): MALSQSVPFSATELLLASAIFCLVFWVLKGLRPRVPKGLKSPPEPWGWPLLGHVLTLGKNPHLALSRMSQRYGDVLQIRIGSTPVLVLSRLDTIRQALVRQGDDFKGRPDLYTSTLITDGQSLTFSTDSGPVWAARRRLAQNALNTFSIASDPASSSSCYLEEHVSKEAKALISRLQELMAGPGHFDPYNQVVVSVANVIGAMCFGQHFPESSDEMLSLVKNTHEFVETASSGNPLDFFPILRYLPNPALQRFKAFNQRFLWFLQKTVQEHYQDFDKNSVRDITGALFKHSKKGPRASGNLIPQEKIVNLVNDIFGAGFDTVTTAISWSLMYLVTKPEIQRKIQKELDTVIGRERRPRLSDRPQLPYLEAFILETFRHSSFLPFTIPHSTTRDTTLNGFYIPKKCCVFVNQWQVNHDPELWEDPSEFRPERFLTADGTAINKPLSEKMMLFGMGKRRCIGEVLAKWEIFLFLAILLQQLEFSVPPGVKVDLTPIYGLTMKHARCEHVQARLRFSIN
In short: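 Furafylline served as the plate control. Compounds met CYP1A2 and pro-luciferin substrate 15 min before NADPH regeneration solution (1x) was added; after 30-45 min at RT, P450-Glo reagent was added for 30 min and luminescence was measured.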

[10] = measured here: PEO1 parental Z-AUC

Question: Which results are given for `Cc1c(F)cc(C(=O)NC2CC2)cc1-c1c(F)cn2c(C(C)(C)C)nnc2c1F`?
Answer: Z-AUC [1]: 0.645 (inactive); Z-AUC [1, 10]: 0.963; Z-AUC ([1]; measured here: PEO4 Z-AUC): 1.81

Question: With `CC(C)=CCC[C@](C)(O[C@@H]1O[C@H](CO[C@@H]2O[C@H](CO)[C@@H](O)[C@H](O)[C@H]2O)[C@@H](O)[C@H](O)[C@H]1O)C1CC[C@]2(C)[C@@H]1[C@H](O)CC1[C@@]3(C)CC[C@H](O[C@@H]4O[C@H](CO)[C@@H](O)[C@H](O)[C@H]4O[C@@H]4O[C@H](CO)[C@@H](O)[C@H](O)[C@H]4O)C(C)(C)[C@@H]3CC[C@]12C` (stereo not given in full) as the molecule, how does the Potency [2] read?
Answer: 1000 nM (active)

Question: And the outcome [3]?
Answer: inactive

Question: And the max response [4]?
Answer: -2.77% (inactive)

Question: What about the outcome [5] of the same molecule?
Answer: inactive

Question: And the outcome [6]?
Answer: inactive

Question: What about the outcome [7] of the same molecule?
Answer: inactive

Question: And the outcome [8]?
Answer: inactive

Question: With `CC(C)c1c2cc(-c3ccnc(NC4CCC(NC5CCOCC5)CC4)n3)ccc2nn1C` (stereo not given) as the molecule, how does the Z-AUC [1] read?
Answer: -1.95 (inactive)

Question: And the Z-AUC [1, 10]?
Answer: -2.05

Question: And the Z-AUC ([1]; measured here: PEO4 Z-AUC)?
Answer: -1.88

Question: Which Z-AUC [1] does the source give for `Cc1cccc(Oc2cnc(=O)[nH]c2)c1` here?
Answer: -0.692 (inactive)

Question: What about the Z-AUC [1, 10] of the same molecule?
Answer: -0.81

Question: And the Z-AUC ([1]; measured here: PEO4 Z-AUC)?
Answer: -0.687

Question: Which results are given for `C[C@H]1Oc2cc(cnc2N)-c2c(nn(C)c2C#N)CN(C)C(=O)c2ccc(F)cc21`?
Answer: Z-AUC [1]: 0.784 (inactive) and 2.21 (inactive); Z-AUC [1, 10]: -0.00425 and 0.761; Z-AUC ([1]; measured here: PEO4 Z-AUC): -0.356 and 0.596

Question: With `CCOc1cc2ncc(C#N)c(Nc3ccc(F)c(Cl)c3)c2cc1NC(=O)/C=C/CN(C)C` as the molecule, how does the Z-AUC [1] read?
Answer: -0.44 (inactive)

Question: And the Z-AUC [1, 10]?
Answer: -0.362

Question: And the Z-AUC ([1]; measured here: PEO4 Z-AUC)?
Answer: -0.838

Question: Which Z-AUC [1] does the source give for `CC[C@]12C=CCN3CC[C@@]4(c5cc([C@@]6(C(=O)OC)C[C@H]7C[C@@H](C(C)(F)F)CN(Cc8c6[nH]c6ccccc86)C7)c(OC)cc5N(C)[C@H]4[C@@](O)(C(=O)OC)[C@@H]1OC(C)=O)[C@@H]32` here?
Answer: -2.08 (inactive) and -1.5 (inactive)

Question: And the Z-AUC [1, 10]?
Answer: -0.895 and -0.96

Question: And the Z-AUC ([1]; measured here: PEO4 Z-AUC)?
Answer: -1.63 and -1.07

Question: Which results are given for `CCCCNc1ncc2c(-c3ccc(F)cc3)nn(CC3CCC(N)CC3)c2n1` (stereo not given)?
Answer: Z-AUC [1]: -1.02 (inactive); Z-AUC [1, 10]: -0.901; Z-AUC ([1]; measured here: PEO4 Z-AUC): -1.35

Question: For `CC[C@@](C)(Nc1ccnc(-c2c[nH]c3ncccc23)n1)C(=O)NCC(F)(F)F`, which Z-AUC [1] is on record?
Answer: -1.18 (inactive)

Question: And the Z-AUC [1, 10]?
Answer: -0.201

Question: And the Z-AUC ([1]; measured here: PEO4 Z-AUC)?
Answer: -0.4

Question: With `Nc1nccn2c(C3CCC(C(=O)O)CC3)nc(-c3cc4cccc(Cl)c4[nH]3)c12` (stereo not given) as the molecule, how does the Z-AUC [1] read?
Answer: -0.361 (inactive)

Question: And the Z-AUC [1, 10]?
Answer: -0.773

Question: What about the Z-AUC ([1]; measured here: PEO4 Z-AUC) of the same molecule?
Answer: -1.14

Question: Which Z-AUC [1] does the source give for `FC(F)(F)c1ccc(Nc2nc(-c3c(C(F)(F)F)nc4ccccn34)cs2)cc1` here?
Answer: -2.12 (inactive)

Question: What about the Z-AUC [1, 10] of the same molecule?
Answer: -1.08

Question: What about the Z-AUC ([1]; measured here: PEO4 Z-AUC) of the same molecule?
Answer: -1.77

Question: Which Potency [2] does the source give for `CC(C)=CCC[C@](C)(O)[C@H]1CC[C@]2(C)[C@@H]1[C@H](O)CC1[C@@]3(C)CC[C@H](O)C(C)(C)[C@@H]3[C@@H](O[C@@H]3O[C@H](CO)[C@@H](O)[C@H](O)[C@H]3O[C@@H]3O[C@H](CO)[C@@H](O)[C@H](O)[C@H]3O)C[C@]12C` (stereo not given in full) here?
Answer: inactive

Question: And the outcome [3]?
Answer: inactive

Question: And the Potency [9]?
Answer: inactive

Question: What about the max response [4] of the same molecule?
Answer: -4.33% (inactive)

Question: What about the outcome [5] of the same molecule?
Answer: inactive

Question: And the outcome [6]?
Answer: inactive

Question: What about the outcome [7] of the same molecule?
Answer: inactive

Question: And the outcome [8]?
Answer: inactive
